# Screening results as filed in PubChem.
# Marburg entry: Marburg virus entry inhibition; Marburg virus pseudotype entry/binding inhibition, cell-based; Potency, µM (series often up to 49.2 µM), without a hit: at the highest dose activity change, negative = inhibition, most hits filed as inhibitors; actives 6.5% (n = 18,000)
# LASV entry inh: blocks Lassa virus binding or cell entry; Lassa virus pseudotyped entry inhibition, cell-based qHTS; Potency, µM (series often up to 49.2 µM), for the others: at the highest dose activity change, negative = inhibition, actives largely listed as inhibitors; actives 4.1% (n = 18,000); AID 720533
# Active calls of the source: *; ? = inconclusive; / = not tested or not shown; [ ] = remark or other dose. Sampled rows, rich in hits. Any-hit rate of the full collection: about 7.1%. The call rests on the fitted dose curve; tested in HEK293 cells. On the % scale 0 is the no-effect control and ±100 the full control effect; potency means the concentration at half of the fitted maximal effect.
SMILES,Marburg entry,LASV entry inh
COCCN1C(=NCCc2cccnc2)NC(c2ccccc2)C(C(=O)OC)=C1C (centres undefined),54%[8.59 µM],?
Cc1ccc2c(c1)C1(CCN(CCc3nc(-c4ccccc4)oc3C)CC1)OC(=O)N2,?,13µM*
CC(C)CN(C[C@@H](O)[C@H](Cc1ccccc1)NC(=O)O[C@@H]1CCOC1)S(=O)(=O)c1ccc(N)cc1,-13%,-8%
O=C1CC[C@]2(O)[C@H]3Cc4ccc(O)c5c4[C@@]2(CCN3CC2CC2)[C@@H]1O5,6%[17.8 µM],-14%[17.8 µM]
O=C(O)[C@@H](O)[C@H](O)[C@H](O)[C@@H](O)C(=O)O,5%,-19%
C=C(C)C(=O)C=CC=Cc1ccccc1,-87%[8.59 µM],/
C[C@@H]1C[C@H]2[C@@H](Cc3ccccc3)C(=O)N3[C@@H](C[C@@H](C)[C@@H]3c3ccccc3)[C@@H](Cc3ccccc3)C(=O)N2[C@H]1c1ccccc1,?,-15%[8.59 µM]
CCc1cc2c(nc1CC)CCN(CCC(C)=NO[C@@H]1O[C@H](COC(C)=O)[C@@H](OC(C)=O)[C@H](OC(C)=O)[C@@H]1OC(C)=O)C2,-19%[8.59 µM],5%[8.59 µM]
O=C(OCc1cn([C@@H]2CN(CC3CCCCC3)[C@@H](c3ccccc3)C[C@@H]2O)nn1)c1ccccc1,-28%,/
CCOc1ccc(C=C2SC(=O)N(CCN)C2=O)cc1,11µM*,13µM*
O=c1cc(-c2ccc(O)cc2)oc2cc(O[C@H]3OC(CO)C(O)C(O)C3O)cc(O)c12 (some centres undefined),66%,44%
Nc1ccccc1C(=O)C=Cc1ccc2c(c1)OCO2,97%[8.59 µM],46%[8.59 µM]
CCCOc1ccc2nc(NC(=O)OC)sc2c1,17%,3.2µM*
COc1ccc(C2/C=C\C(c3ccc(OC)cc3)N(Cc3ccc(F)cc3)C(=O)C(=O)N2Cc2ccc(F)cc2)cc1 (centres undefined),10µM*,-24%
Fc1ccc(-c2ncn(C3CCNCC3)c2-c2ccnc(Oc3ccc(Oc4ccccc4)cc3)n2)cc1,8.9µM*,?
NC(=O)Cc1ccccc1Oc1nccc(-c2c(-c3ccc(F)cc3)ncn2C2CCNCC2)n1,?,-30%
COC(=O)c1c(OCc2cccnc2)cc(=O)n2c1CCN(Cc1cc3c(cc1Cl)OCO3)CC2,-19%,-20%
CC1(C)CN(C2CCCCC2)C(=O)[C@@H]1CC(=O)Nc1ccccc1,-14%,-27%
CCN(CC)CCCN(c1ccccc1)C1Cc2ccccc2C1,3.5µM*,8.9µM*
CC(C)N1CCN(c2ccc(C(=O)c3c(-c4ccc(O)cc4)sc4cc(O)ccc34)cc2)CC1,5µM*,?
O=C(CO)[C@@H](O)[C@H](O)[C@H](O)CO,11%,-4%
COc1c2c(c(C(=O)/C=C/C(C)=C/c3ccccc3)c3c1OCO3)CCN(C)C2,16µM*,-11%
COC(=O)N[C@@H](C=Cc1ccccc1)C(C(=O)OC)=C(C)NCc1ccccc1,-22%[8.59 µM],-12%[8.59 µM]
C[C@@H]1CN(CCCn2c3ccccc3c3ccccc32)C[C@H](C)N1,7.9µM*,18µM*
CCC(C(=O)O)c1ccccc1 (centres undefined),-14%,-1%
C=C[C@H]1C[C@H]2C=CCCOP(=O)(O2)O1,?,28%
CNC(=O)c1ncccc1Nc1nc(Nc2cc3c(cc2OC)CCCN3C(=O)CN(C)C)nc2[nH]ccc12,2.5µM*,?
COC(=O)C(C(C)=O)[C@@H](NC(=O)OC(C)(C)C)c1ccccc1 (some centres undefined),-7%[8.59 µM],-20%[8.59 µM]
OCc1ccc(-c2nn(Cc3ccccc3)c3ccccc23)o1,14µM*,?
O=C(c1ccc(C(F)(F)F)cc1)N1CCC(=O)N([C@H](COCc2ccc(Cl)cc2)Cc2ccccc2)CC1,?,28µM*
